Source: PubChem BioAssay (EPA / NIEHS)
Records with an inconclusive call do not appear. Activity calls are given as the source filed them. How the source made its calls, unless noted: active means hit-call score of the fitted dose curve at least 0.9, where 1 is the maximum; inconclusive means response in the unintended direction; inactive means score below 0.9.

How the values were obtained:
[1] = target: Nuclear receptor subfamily 1 group I member 2 (Homo sapiens) (UniProt O75469); assay: NVS_NR_hPXR: NovaScreen (NVS) Nuclear Receptor Binding Assay for human Pregnane X Receptor (PXR) (AID 2283365);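 further: a drop in FRET signal versus DMSO baseline means the compound binds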
Chain of Nuclear receptor subfamily 1 group I member 2 (Homo sapiens) (O75469 whole entry, looked up): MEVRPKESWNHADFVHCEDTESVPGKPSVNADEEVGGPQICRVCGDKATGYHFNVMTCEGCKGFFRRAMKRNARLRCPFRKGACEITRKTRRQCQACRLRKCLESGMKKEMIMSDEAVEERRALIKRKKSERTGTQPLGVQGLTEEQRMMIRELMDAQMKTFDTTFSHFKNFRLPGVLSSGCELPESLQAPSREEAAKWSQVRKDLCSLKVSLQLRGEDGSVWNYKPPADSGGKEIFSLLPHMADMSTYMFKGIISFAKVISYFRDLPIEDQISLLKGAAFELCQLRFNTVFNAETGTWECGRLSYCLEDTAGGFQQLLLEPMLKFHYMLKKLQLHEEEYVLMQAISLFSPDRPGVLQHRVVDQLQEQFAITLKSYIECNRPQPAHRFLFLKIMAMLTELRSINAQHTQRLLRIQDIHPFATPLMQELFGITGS
Procedure, shortened: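 TR-FRET signal read at 2 h in a cell-free human PXR binding format. DMSO served as negative control and baseline; activity scored as signal loss. Single-concentration duplicate screen (25 uM), then concentration-response follow-up.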

[2] = target: Peroxisome proliferator-activated receptor gamma (Homo sapiens) (UniProt P37231); assay: NVS_NR_hPPARg: NovaScreen (NVS) Nuclear Receptor Binding Assay for human Peroxisome Proliferator-activated Receptor gamma (PPARg) (AID 2283370)
Chain of Peroxisome proliferator-activated receptor gamma (Homo sapiens) (P37231 whole entry, looked up, the tested form may be a part): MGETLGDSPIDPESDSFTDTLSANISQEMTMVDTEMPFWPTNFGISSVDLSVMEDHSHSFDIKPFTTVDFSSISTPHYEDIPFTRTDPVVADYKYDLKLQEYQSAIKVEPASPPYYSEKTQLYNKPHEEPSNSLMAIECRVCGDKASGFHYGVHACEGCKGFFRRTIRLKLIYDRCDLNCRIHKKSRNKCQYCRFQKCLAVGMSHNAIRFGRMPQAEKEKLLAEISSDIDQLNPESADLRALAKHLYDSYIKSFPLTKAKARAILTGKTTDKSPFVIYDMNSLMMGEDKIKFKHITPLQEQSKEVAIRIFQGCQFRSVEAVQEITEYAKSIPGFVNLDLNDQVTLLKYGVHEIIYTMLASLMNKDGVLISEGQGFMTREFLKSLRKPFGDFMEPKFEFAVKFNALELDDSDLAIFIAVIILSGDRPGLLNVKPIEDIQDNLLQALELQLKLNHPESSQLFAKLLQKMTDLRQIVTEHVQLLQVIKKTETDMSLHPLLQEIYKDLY
Procedure, shortened: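 FP read-out, 2 h post-dose, cell-free extracted receptor protein. Signal loss vs DMSO negative control = binding activity. Single-conc duplicate HTS at 25 uM; concentration-response follow-up for actives.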

[3] = target: Estrogen receptor beta (Homo sapiens) (UniProt Q92731); assay: OT_ER_ERbERb_1440: Odyssey Thera (OT) 24-hour HEK293T Protein-Complementation Assay for Estrogen Receptor-beta/-beta Homodimer (AID 2283380);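 further: fluorescence gain from ER beta LBD homodimer complementation read by laser scanning cytometry; scored as signal increase over DMSO baseline for both agonists and antagonists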
Chain of Estrogen receptor beta (Homo sapiens) (Q92731 whole entry, looked up, the tested form may be a part): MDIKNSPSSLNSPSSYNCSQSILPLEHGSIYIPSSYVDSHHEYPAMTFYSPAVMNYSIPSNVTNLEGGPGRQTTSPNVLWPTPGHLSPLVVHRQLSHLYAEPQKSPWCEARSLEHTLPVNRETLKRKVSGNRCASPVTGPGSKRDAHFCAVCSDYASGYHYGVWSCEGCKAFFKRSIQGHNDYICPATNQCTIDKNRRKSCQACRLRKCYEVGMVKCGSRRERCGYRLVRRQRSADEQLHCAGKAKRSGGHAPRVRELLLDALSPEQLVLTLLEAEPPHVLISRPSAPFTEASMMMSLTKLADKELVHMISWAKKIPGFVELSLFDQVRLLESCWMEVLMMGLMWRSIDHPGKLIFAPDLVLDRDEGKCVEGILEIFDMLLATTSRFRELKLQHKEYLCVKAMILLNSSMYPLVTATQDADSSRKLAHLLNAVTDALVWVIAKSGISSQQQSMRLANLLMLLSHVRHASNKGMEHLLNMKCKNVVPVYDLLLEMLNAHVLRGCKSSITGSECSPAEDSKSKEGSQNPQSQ
Procedure, shortened: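 HEK293T cells stably expressing human ER-beta LBD (aa 310-547) PCA homodimer pair, dosed 24 h; formaldehyde-fixed, Draq5-stained. Readout: increase in nuclear (agonist) or nuclear plus cytoplasmic (antagonist) fluorescence intensity versus DMSO, gain-of-signal fitting.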

[4] = target: Bile acid receptor (Homo sapiens) (UniProt Q96RI1); assay: OT_FXR_FXRSRC1_0480: Odyssey Thera (OT) 8-hour HEK293T Protein-Complementation Assay for Farnesoid X receptor/SRC-1 Co-activator (AID 2283383)
Chain of Bile acid receptor (Homo sapiens) (Q96RI1 whole entry, looked up, the tested form may be a part): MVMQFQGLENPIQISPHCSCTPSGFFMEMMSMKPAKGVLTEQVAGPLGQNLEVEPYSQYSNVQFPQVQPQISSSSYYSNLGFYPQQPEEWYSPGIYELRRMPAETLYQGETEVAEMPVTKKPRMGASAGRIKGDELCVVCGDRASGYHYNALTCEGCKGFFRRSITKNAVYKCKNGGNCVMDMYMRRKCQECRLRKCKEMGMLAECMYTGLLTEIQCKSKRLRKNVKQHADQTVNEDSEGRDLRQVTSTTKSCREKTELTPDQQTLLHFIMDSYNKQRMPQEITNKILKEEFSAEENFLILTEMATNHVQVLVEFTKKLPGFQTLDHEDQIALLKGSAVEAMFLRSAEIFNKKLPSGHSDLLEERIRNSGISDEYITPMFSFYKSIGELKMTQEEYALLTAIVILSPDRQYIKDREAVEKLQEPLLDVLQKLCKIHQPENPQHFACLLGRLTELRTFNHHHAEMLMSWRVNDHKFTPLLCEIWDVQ
Procedure, shortened: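 HEK293T protein-fragment complementation assay: FXR and SRC-1 coactivator are fused to reporter fragments, and their interaction restores a fluorescent reporter. Readout was taken 8 h after dosing, with gain of signal fit relative to DMSO.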

[5] = target: Retinoic acid receptor RXR-alpha (Homo sapiens) (UniProt P19793); assay: OT_NURR1_NURR1RXRa_0480: Odyssey Thera (OT) 8-hour HEK293T Protein Complementation Assay for Nurr1/retinoid X receptor (RXR) (AID 2283385)
Chain of Retinoic acid receptor RXR-alpha (Homo sapiens) (P19793 whole entry, looked up, the tested form may be a part): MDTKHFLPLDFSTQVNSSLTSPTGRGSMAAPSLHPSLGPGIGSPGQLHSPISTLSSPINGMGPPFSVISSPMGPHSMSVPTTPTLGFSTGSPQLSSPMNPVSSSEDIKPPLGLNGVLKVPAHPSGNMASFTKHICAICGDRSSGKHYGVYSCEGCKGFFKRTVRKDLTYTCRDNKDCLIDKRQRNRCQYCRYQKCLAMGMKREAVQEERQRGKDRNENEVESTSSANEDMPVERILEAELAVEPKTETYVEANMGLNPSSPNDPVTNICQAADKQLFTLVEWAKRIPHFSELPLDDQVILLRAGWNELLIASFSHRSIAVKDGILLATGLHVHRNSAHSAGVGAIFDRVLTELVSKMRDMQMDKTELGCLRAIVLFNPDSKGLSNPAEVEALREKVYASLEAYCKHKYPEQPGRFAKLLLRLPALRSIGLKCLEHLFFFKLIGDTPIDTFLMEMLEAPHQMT
Procedure, shortened: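 HEK293T cells expressing Nurr1 and RXRα fused to reporter fragments (protein-fragment complementation); fluorescence measured 8 h after dosing. Gain of signal fitted relative to DMSO.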

[6] = target: Peroxisome proliferator-activated receptor gamma (Homo sapiens) (UniProt P37231); assay: OT_PPARg_PPARgSRC1_0480: Odyssey Thera (OT) 8-hour Protein-Complementation Assay for Peroxisome Proliferator-activated Receptor Gamma / SRC-1 Co-activator (AID 2283387);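 further: nuclear to cytoplasmic split Venus YFP fluorescence ratio reporting PPARg SRC-1 interaction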
Procedure, shortened: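 Read-out: 488 nm N/C fluorescence ratio from complemented Venus YFP fragments, ≥350 cells per image, gain-of-signal fitted against DMSO baseline. Fusions of PPARg/SRC-1 with IFP1/IFP2 expressed transiently in HEK293T; compounds applied 8 h.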

[7] = target: Peroxisome proliferator-activated receptor gamma (Homo sapiens) (UniProt P37231); assay: OT_PPARg_PPARgSRC1_1440: Odyssey Thera (OT) 24-hour Protein-Complementation Assay for Peroxisome Proliferator-activated Receptor Gamma/ SRC-1 Co-activator (AID 2283388);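 further: nuclear to cytoplasmic ratio of reconstituted Venus YFP fluorescence in fixed imaged cells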
Procedure, shortened: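 Readout: nuclear-to-cytoplasmic 488 nm fluorescence ratio, ≥350 cells per image, 8 images per well, after 24 h compound exposure of HEK293T expressing PPARg/SRC-1 split-YFP fusions. Activity fitted in positive direction against DMSO.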

[8] = target: guinea pig Sigma Receptor, Non-selective Binding, SIGMAR1 (gene 100135589) (UniProt Q60492); assay: NVS_OR_gSIGMA_NonSelective: NovaScreen (NVS) Nuclear Receptor Binding Assay for guinea pig Sigma Receptor, Non-selective Binding (AID 2283367)
Chain of guinea pig Sigma Receptor, Non-selective Binding, SIGMAR1 (gene 100135589) (Q60492 whole entry, looked up): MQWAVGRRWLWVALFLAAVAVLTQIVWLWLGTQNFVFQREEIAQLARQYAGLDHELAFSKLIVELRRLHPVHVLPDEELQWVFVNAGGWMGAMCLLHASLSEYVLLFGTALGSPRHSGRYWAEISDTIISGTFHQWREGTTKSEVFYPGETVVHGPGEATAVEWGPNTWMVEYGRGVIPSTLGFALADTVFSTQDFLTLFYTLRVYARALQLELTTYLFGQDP
Procedure, shortened: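 Guinea pig brain membranes, cell-free radioligand binding; read 1 h after dosing by filter-based scintillation counting. Loss of signal vs DMSO baseline taken as displacement. Primary screen single concentration 25 uM in duplicate; actives retested in concentration series.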

[9] = target: rat Serotonin Transporter (SERT), Slc6a4 (gene 25553) (UniProt P31652); assay: NVS_TR_rSERT: NovaScreen (NVS) Transporter Assay for rat Serotonin Transporter (SERT) (AID 2283375)
Procedure, shortened: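 Radioligand displacement, filter scintillation readout; rat forebrain membrane prep, 1 h post-dose. Single-conc 25 uM duplicate screen, then concentration-response on actives. Loss of signal vs DMSO baseline.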

[10] = target: human Norepinephrine Transporter (NET), SLC6A2 (gene 6530) (UniProt P23975); assay: NVS_TR_hNET: NovaScreen (NVS) Transporter Assay for human Norepinephrine Transporter (NET) (AID 2283377);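 further: cell-free membrane protein extracted from CHO cells expressing human NET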
Procedure, shortened: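 Radioligand binding to human NET in cell-free CHO-derived protein preparations, read by filter-based scintillation counting 1 hour after dosing. Loss of signal versus DMSO baseline indicated displacement; primary screening in duplicate at 25 uM, actives then titrated.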

[11] = target: human Thyroid Receptor Alpha (TRa), THRA (gene 7067) (UniProt P10827); assay: NVS_NR_hTRa_Antagonist: NovaScreen (NVS) Nuclear Receptor Binding Assay for human Thyroid Receptor Alpha Antagonism (TRa) (AID 2283362);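 further: activity is loss of signal relative to DMSO baseline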
Chain of human Thyroid Receptor Alpha (TRa), THRA (gene 7067) (P10827 whole entry, looked up): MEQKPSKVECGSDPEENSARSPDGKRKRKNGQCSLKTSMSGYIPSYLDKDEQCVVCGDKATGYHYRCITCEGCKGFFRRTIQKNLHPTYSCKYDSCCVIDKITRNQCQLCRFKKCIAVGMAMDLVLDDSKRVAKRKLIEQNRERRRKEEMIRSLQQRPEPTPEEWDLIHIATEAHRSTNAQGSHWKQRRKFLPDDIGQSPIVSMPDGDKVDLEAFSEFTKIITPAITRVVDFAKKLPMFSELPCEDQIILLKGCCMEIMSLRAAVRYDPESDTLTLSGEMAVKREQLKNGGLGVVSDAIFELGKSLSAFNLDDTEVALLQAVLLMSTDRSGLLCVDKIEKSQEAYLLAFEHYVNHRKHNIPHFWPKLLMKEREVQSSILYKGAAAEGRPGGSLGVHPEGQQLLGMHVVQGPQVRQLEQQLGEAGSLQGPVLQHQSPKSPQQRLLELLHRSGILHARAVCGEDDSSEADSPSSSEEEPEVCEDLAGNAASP
Procedure, shortened: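 AlphaLISA chemiluminescent immunoassay readout, taken 1 h post-dosing in a cell-free system with extracted protein. Activity was scored as signal loss against DMSO negative control, from duplicate single-concentration (25 uM) testing followed by concentration-response follow-up.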

[12] = target: Agonist Androgen Response Element (ARE), AR (gene 367) (UniProt P10275); assay: OT_AR_ARELUC_AG_1440: Odyssey Thera (OT) 24-hour CHO-K1 Luciferase Assay for Agonist Androgen Response Element (ARE) (AID 2283379)
Chain of Agonist Androgen Response Element (ARE), AR (gene 367) (P10275 whole entry, looked up): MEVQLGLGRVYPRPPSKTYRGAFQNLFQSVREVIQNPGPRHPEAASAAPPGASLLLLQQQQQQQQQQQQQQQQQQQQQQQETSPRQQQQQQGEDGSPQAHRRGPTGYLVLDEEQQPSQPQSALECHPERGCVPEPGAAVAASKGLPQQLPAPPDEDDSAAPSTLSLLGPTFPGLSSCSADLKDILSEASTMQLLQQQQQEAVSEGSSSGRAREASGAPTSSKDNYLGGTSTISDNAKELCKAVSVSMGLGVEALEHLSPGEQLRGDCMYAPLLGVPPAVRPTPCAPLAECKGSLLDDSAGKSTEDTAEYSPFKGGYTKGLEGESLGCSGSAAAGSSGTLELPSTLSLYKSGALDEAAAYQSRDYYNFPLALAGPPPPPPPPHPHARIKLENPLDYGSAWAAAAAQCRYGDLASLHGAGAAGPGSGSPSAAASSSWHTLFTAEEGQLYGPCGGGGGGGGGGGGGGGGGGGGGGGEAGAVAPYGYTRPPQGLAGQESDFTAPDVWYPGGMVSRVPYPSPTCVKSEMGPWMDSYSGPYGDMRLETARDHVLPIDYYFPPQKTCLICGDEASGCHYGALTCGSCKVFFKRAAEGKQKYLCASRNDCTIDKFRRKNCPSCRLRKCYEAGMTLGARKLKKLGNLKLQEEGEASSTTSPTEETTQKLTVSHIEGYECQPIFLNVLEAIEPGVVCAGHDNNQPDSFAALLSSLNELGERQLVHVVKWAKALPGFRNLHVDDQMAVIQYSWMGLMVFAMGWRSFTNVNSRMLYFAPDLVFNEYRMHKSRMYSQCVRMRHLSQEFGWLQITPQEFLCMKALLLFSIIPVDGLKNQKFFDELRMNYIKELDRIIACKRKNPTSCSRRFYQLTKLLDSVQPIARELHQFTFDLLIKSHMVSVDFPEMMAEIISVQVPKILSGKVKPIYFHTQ
Procedure, shortened: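 Seed CHO-K1 cells; dose compounds for 24 h; add D-luciferin plus ATP in PBS; read luminescence. Signal increase relative to vehicle defines agonist activity, with at least 3 replicate wells per sample.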

[13] = target: Retinoic acid receptor RXR-alpha (Homo sapiens) (UniProt P19793); assay: OT_NURR1_NURR1RXRa_1440: Odyssey Thera (OT) 24-hour HEK293T Protein Complementation Assay for Nurr1/retinoid X receptor (RXR) (AID 2283386)
Procedure, shortened: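 HEK293T protein-fragment complementation of Nurr1 and RXRα fused to reporter fragments; compounds 24 h. Fluorescence gain from reconstituted reporter fitted versus DMSO.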

[14] = target: Glucocorticoid receptor (Homo sapiens) (UniProt P04150); assay: NVS_NR_hGR: NovaScreen (NVS) Nuclear Receptor Binding Assay for human Glucocorticoid Receptor (GR) (AID 2283363);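 on AC50: activity is loss of specific radioligand binding signal relative to DMSO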
Chain of Glucocorticoid receptor (Homo sapiens) (P04150 whole entry, looked up): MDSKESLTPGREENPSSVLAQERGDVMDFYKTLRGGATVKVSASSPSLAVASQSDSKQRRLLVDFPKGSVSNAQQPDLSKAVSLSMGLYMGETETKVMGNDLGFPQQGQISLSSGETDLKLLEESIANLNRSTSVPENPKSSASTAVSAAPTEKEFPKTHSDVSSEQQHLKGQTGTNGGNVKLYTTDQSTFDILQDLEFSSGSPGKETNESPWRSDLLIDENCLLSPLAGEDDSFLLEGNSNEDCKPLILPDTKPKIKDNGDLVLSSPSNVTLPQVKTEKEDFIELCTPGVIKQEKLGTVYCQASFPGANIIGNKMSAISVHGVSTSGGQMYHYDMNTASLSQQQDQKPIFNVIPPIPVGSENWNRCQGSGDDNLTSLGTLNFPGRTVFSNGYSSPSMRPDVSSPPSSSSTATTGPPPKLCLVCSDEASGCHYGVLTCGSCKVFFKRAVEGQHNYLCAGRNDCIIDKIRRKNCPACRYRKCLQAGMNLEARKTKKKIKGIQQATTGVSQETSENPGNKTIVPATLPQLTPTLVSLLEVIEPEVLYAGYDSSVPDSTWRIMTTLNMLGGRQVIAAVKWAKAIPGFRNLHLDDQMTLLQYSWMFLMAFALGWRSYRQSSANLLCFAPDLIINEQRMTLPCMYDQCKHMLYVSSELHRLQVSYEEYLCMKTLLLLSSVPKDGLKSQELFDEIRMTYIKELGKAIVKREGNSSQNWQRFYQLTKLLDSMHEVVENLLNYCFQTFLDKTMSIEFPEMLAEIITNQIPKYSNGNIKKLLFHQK
Procedure, shortened: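 Cell-free radioligand binding with extracted receptor protein, read by filter-based scintillation counting 16 hours after dosing. Loss of specific signal versus DMSO baseline was scored. Primary screen ran in duplicate at 25 uM; actives were followed up in concentration series.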

[15] = CEETOX_H295R_11DCORT: CeeTox H295R High-throughput Steroidogenesis Assay for 11-Deoxycortisol (11DCORT) (AID 2283432; active means hit-call score of the fitted dose curve at least 0.9, where 1 is the maximum; inactive means score below 0.9;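 on AC50: 11-deoxycortisol secreted into the medium measured by LC-MS/MS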); settings: actives raise or lower the signal
Procedure, shortened: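 H295R cells; 10 uM forskolin prestim 48 h; compound in 0.1% DMSO 48 h; media extracted with MTBE; 11-deoxycortisol by LC-MS/MS, 7-point standard curve; gain/loss vs DMSO baseline; viability by MTT in same wells.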

[16] = CEETOX_H295R_OHPREG: CeeTox H295R High-throughput Steroidogenesis Assay for OH-Pregnenolone (OHPREG) (AID 2283434; active means hit-call score of the fitted dose curve at least 0.9, where 1 is the maximum; inactive means score below 0.9); settings: actives raise or lower the signal
Procedure, shortened: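 Human adrenal H295R cells were prestimulated 48 h with 10 uM forskolin, then exposed 48 h to chemical in 0.1% DMSO. Medium 17alpha-hydroxypregnenolone was quantified by HPLC-MS/MS after MTBE extraction; bidirectional fitting versus DMSO baseline.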

[17] = target: Estrogen receptor (Homo sapiens) (UniProt P03372); assay: OT_ERa_GFPERaERE_0480: Odyssey Thera (OT) 8-hour HeLa Transcription Induction Assay for Estrogen Receptor (AID 2283381; active means hit-call score of the fitted dose curve at least 0.9, where 1 is the maximum; inactive means score below 0.9)
Procedure, shortened: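 HeLa cells expressing GFP reporter under estrogen response element, imaged 8 h after dosing. GFP induction quantified by high-content fluorescence microscopy image analysis; gain of signal fitted versus DMSO.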

Measured: AC50

CCCC/C=C\CCCCCCCCCC=O
inactive: [1] | [2] | [3] | [4] | [5] | [6] | [7]

CCn1c2ccccc2c2cc(N)ccc21
active: [8] 12.3 µM | [9] 39.3 µM | [10] 12.3 µM

COc1ccc(O)cc1
active: [13] 44.6 µM
inactive: [11] | [12] | [3] | [6] | [7]

C#C[C@]1(O)CC[C@H]2[C@@H]3CCC4=Cc5oncc5C[C@]4(C)[C@H]3CC[C@@]21C
active: [14] 0.319 µM | [15] 5.4 µM | [16] 0.36 µM

COc1c(Cl)c(Cl)c(Cl)c(Cl)c1Cl
inactive: [1] | [3] | [4] | [5]

BrC1CCC(Br)C(Br)CCC(Br)C(Br)CCC1Br (stereo unspecified)
inactive: [2] | [12] | [3] | [17] | [5] | [13] | [6] | [7]
active: [4] 18.2 µM

Cc1ccc(C=O)cc1
inactive: [14]

CCCCC[Si](OCC)(OCC)OCC
inactive: [1] | [3] | [5] | [6] | [7]

O=c1cc(-c2ccccc2)oc2cc(O)cc(O)c12
active: [3] 11 µM
inactive: [1] | [12] | [5] | [13] | [6] | [7] | [15] | [16]

CCCCCCCCCCCCCCCC(=O)OC[C@H](O)[C@H]1OC(=O)C(O)=C1O
active: [2] 25 µM | [13] 84.2 µM
inactive: [11] | [1] | [12] | [17] | [5] | [6] | [7]

CCN(CC)c1ccc(C(=C2C=CC(=[N+](CC)CC)C=C2)c2ccc(S(=O)(=O)O)cc2S(=O)(=O)[O-])cc1
inactive: [12] | [3] | [6] | [7]
active: [11] 8.03 µM
